# Several values for one entry are separate records, joined by “and”; a condition that tells them apart may be missing. Identical values can stand only once. Counter-ions that a name gives are not always drawn. In all, about 5,800 compounds went through this assay and about 620 (11%) showed activity. The sample as a whole holds a higher share of actives than the screen did. Values without a mark were called inactive.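 The calls were made as follows: active = score above a cut-off or among the top three wells of a plate; in these data no inactive exceeds 0.85.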
# System: primary human hepatic stellate cells (donor 1)
# Experiment: scaled lipid accumulation score (0 = DMSO-like, 1 = nortriptyline-like); higher = stronger HSC inactivation (lipid re-accumulation), active = hit call of the paper
# Settings: 48 h
# [1] = library stock concentration: 1 mM
# [2] = library stock concentration: 3.33 mM
# [3] = library stock concentration: 10 mM
# [4] = library stock concentration: 400 uM
# [5] = library stock concentration: 2 mM
smiles,measurement,setting,value
"CCCCCCCCCC(=O)OCC(CO)OC(=O)CCCCCCCCC (stereo not drawn) [1,2-Didecanoyl-sn-glycerol]",scaled lipid accumulation score,[1],≤ 0
"CCCCCCCCCC(=O)OCC(CO)OC(=O)CCCCCCCCC (stereo not drawn) [1,2-Didecanoyl-glycerol (10:0)]",scaled lipid accumulation score,[1],≤ -0.021
CCCCCC(O)C=CC1CC2CC(C1CC=CCCCC(=O)O)C2(C)C [15(R)-Pinane Thromboxane A2],scaled lipid accumulation score,[1],≤ 0
Cc1onc(-c2ccccc2)c1-c1ccc(S(N)(=O)=O)cc1 [Valdecoxib],scaled lipid accumulation score,[2],≤ 0
same,scaled lipid accumulation score,[3],0.226 and 0.088
Cc1onc(-c2ccccc2)c1-c1ccc(S(N)(=O)=O)cc1,scaled lipid accumulation score,[3],≤ 0
CCCCCCCCCCCCCCCC(=O)OC [Palmitic Acid methyl ester],scaled lipid accumulation score,[1],0.031
"O=P(O)(O)OC1C(O)C(OP(=O)(O)O)C(O)C(OP(=O)(O)O)C1O [D-myo-Inositol-1,3,5-triphosphate (sodium salt)]",scaled lipid accumulation score,[1],0.025
O=C(O)Cc1sc(-c2ccccc2)nc1-c1ccc(Cl)cc1 [Fentiazac],scaled lipid accumulation score,library stock concentration: 6.1 mM,0.006
CCCCC[C@H](O)/C=C/[C@H]1CCC(=O)[C@@H]1CCCCCCC(=O)O [11-deoxy Prostaglandin E1],scaled lipid accumulation score,[1],0.015
CC(C)=CCC[C@](C)(O)C1CC=C(C)CC1 (stereo partly drawn) [Bisabolol],scaled lipid accumulation score,[3],0.049
Cl.Cl.NC1(c2ccc(-c3nc4ccn5c(=O)[nH]nc5c4cc3-c3ccccc3)cc2)CCC1 [listing 1 of 2 here],scaled lipid accumulation score,[4],1.07 (active)
same,scaled lipid accumulation score,[5],1.23 (active)
Cl.Cl.NC1(c2ccc(-c3nc4ccn5c(=O)[nH]nc5c4cc3-c3ccccc3)cc2)CCC1 [listing 2 of 2 here],scaled lipid accumulation score,[2],1.35 (active)
same,scaled lipid accumulation score,[3],1.02 (active)
"O=C1C(=Cc2ccc(O)cc2)C2=Nc3ccccc3C2=C1C1=C2C(=Nc3ccccc32)C(=Cc2ccc(O)cc2)C1=O [Scytonemin, Lyngbya sp.]",scaled lipid accumulation score,[2],≤ 0
COc1ccc2cc(C(C)C(=O)O)ccc2c1 (stereo not drawn) [Naproxen(+)],scaled lipid accumulation score,library stock concentration: 8.7 mM,0.014
same,scaled lipid accumulation score,[3],≤ 0
CCCCCC(=O)CC[C@@H]1[C@@H](C/C=C\CCCC(=O)OC(C)C)[C@@H](O)C[C@H]1O,scaled lipid accumulation score,[1],≤ 0
Nc1nc2[nH]c(=O)[nH]c2c(=O)[nH]1 [8-hydroxy Guanine (hydrochloride)],scaled lipid accumulation score,[1],≤ 0
CCCCC1C(=O)CCC2C(CCCCCCC(=O)O)C(=O)CC12 (stereo not drawn) [Bicyclo Prostaglandin E1],scaled lipid accumulation score,[1],≤ 0
CC(C)c1ccc2c(c1)CC[C@H]1[C@](C)(CN)CCC[C@]21C.Cl [Leelamine (hydrochloride)],scaled lipid accumulation score,[1],0.297 (active)
CC(C)c1ccc2c(c1)CC[C@H]1[C@](C)(CN)CCC[C@]21C [Lylamine hydrochloride],scaled lipid accumulation score,[3],0.527
CCCCCCCCCCCC(=O)NC[C@]1(C)CCC[C@]2(C)c3ccc(C(C)C)cc3CCC12 (stereo partly drawn) [Lauric Acid Leelamide],scaled lipid accumulation score,[1],0.012
CN(C)C(=O)c1ccc(S(=O)(=O)c2ccc(NC(=O)C(C)(O)C(F)(F)F)c(Cl)c2)cc1 (stereo not drawn),scaled lipid accumulation score,[2],≤ -0.009
same,scaled lipid accumulation score,[3],≤ 0
"CCCC/C=C/C=C/C=C\CCCCCCCC(=O)O [9(Z),11(E),13(E)-Octadecatrienoic Acid]",scaled lipid accumulation score,[1],≤ 0
O=C1Nc2ccc(-c3cccnc3)cc2/C1=C/c1ccc[nH]1 [JAK3 Inhibitor VI],scaled lipid accumulation score,[2],≤ 0
Cc1ccc(NC(=O)Nc2cc(C(F)(F)F)ccc2F)cc1Nc1ccc2c(c1)NC(=O)/C2=C\c1ccc[nH]1,scaled lipid accumulation score,library stock concentration: 80 uM,0.038
same,scaled lipid accumulation score,[4],0.353
Cc1ccc(NC(=O)Nc2cc(C(F)(F)F)ccc2F)cc1Nc1ccc2c(c1)NC(=O)C2=Cc1ccc[nH]1,scaled lipid accumulation score,[5],1.14 (active)
same,scaled lipid accumulation score,[3],1.61 (active)
"CCCCc1c(-c2ccc(OC)cc2)[nH]c2nccnc12 [Aloisine, RP106]",scaled lipid accumulation score,[2],0.036
N#C/C(=C(/N)Sc1ccccc1N)c1cccc(C(O)c2ccncc2)c1 (stereo not drawn) [MEK Inhibitor I],scaled lipid accumulation score,[2],≤ 0
CN1CCN(CCCN2c3ccccc3Sc3ccc(Cl)cc32)CC1 [Prochlorperazine edisylate],scaled lipid accumulation score,library stock concentration: 3.5 mM,0.713
same,scaled lipid accumulation score,[3],0.523
Cl.Cl.OCCN1CCN(CCCN2c3ccccc3C=Cc3ccccc32)CC1 [Opipramol dihydrochloride],scaled lipid accumulation score,[3],0.885 (active)
NC(=O)N1c2ccccc2C=Cc2ccccc21,scaled lipid accumulation score,[3],≤ 0
CN1CCN(CCCN2c3ccccc3Sc3ccc(Cl)cc32)CC1 [Prochlorperazine dimaleate],scaled lipid accumulation score,,0.696
same,scaled lipid accumulation score,[3],0.815
OCCN1CCN(CCCN2c3ccccc3Sc3ccc(Cl)cc32)CC1 [Perphenazine] [listing 1 of 2 here],scaled lipid accumulation score,[3],0.916 (active)
OCCN1CCN(CCCN2c3ccccc3Sc3ccc(Cl)cc32)CC1 [Perphenazine] [listing 2 of 2 here],scaled lipid accumulation score,,0.75
same,scaled lipid accumulation score,library stock concentration: 5 mM,0.605
same,scaled lipid accumulation score,[3],0.329
OCCN1CCN(CCCN2c3ccccc3Sc3ccc(Cl)cc32)CC1,scaled lipid accumulation score,[3],0.962 (active)
NC(=O)N1c2ccccc2C=Cc2ccccc21 [Carbamazepine],scaled lipid accumulation score,,≤ 0
same,scaled lipid accumulation score,[2],0.025
same,scaled lipid accumulation score,[3],≤ 0 and 0.28
CCCCC[C@](C)(O)/C=C/[C@H]1C(=O)C[C@H](O)[C@@H]1C/C=C\CCCC(=O)O [15(S)-15-methyl Prostaglandin D2],scaled lipid accumulation score,[1],≤ 0
COC1CCC(C(=O)c2ccc3nc4c(cc3c2)CCCO4)CC1 (stereo not drawn),scaled lipid accumulation score,[3],≤ -0.001
NCC(O)c1ccc(O)c(O)c1 (stereo not drawn),scaled lipid accumulation score,[3],≤ 0
COC(=O)/C=C/c1cccc(N(Cc2ccc(-c3ccc(N(C)C)cc3)cc2)C(=O)C2CCCCC2)c1 [Fexaramine],scaled lipid accumulation score,[3],0.006
CC(NC(=O)Cc1cc(F)cc(F)c1)C(=O)NC1C(=O)N(C)c2ccccc2-c2ccccc21 (stereo not drawn),scaled lipid accumulation score,[2],≤ 0
same,scaled lipid accumulation score,[3],0.235
N[C@@H](Cc1ccc(O)c(I)c1)C(=O)O [3-Iodo-L-tyrosine],scaled lipid accumulation score,[3],≤ -0.055
CCOC(=O)c1ccnc(C(=O)OCC)c1,scaled lipid accumulation score,[1],≤ 0
CC/C=C\C/C=C\C/C=C\CCCCCCCCCC(=O)O [Eicosatrienoic acid (20:3 n-3)],scaled lipid accumulation score,[1],0.075
Nc1nnc(Sc2ncc([N+](=O)[O-])s2)s1,scaled lipid accumulation score,[3],0.438
O=c1[nH]nc(Sc2ncc([N+](=O)[O-])s2)n1-c1ccc2c(c1)OCCO2,scaled lipid accumulation score,[3],1.25 (active)
O=C1NCCN1c1ncc([N+](=O)[O-])s1 [Niridazole],scaled lipid accumulation score,,≤ 0
CCCCC[C@H](O)/C=C/[C@@H]1[C@@H](CCCCCCCO)[C@@H](O)C[C@H]1O [Prostaglandin F1.alpha. Alcohol],scaled lipid accumulation score,[1],≤ 0
CCCCC(=O)Oc1ccccc1C(=O)O [Valeroyl Salicylate],scaled lipid accumulation score,[1],≤ 0
"CC[C@H](CO)Nc1nc(NCc2ccc(-c3ccccn3)cc2)c2ncn(C(C)C)c2n1 [CR8, (R)-Isomer]",scaled lipid accumulation score,[2],≤ 0
CCOC(=O)c1ncc2[nH]c3cccc(OC(C)C)c3c2c1C,scaled lipid accumulation score,[3],0.014
Cc1nc(N=Nc2cc(S(=O)(=O)O)c3cc([N+](=O)[O-])cc(S(=O)(=O)O)c3c2)c(COP(=O)(O)O)c(C=O)c1O [PPNDS tetrasodium],scaled lipid accumulation score,[3],0.229
N#Cc1ccccc1OCC(O)CNCCNC(=O)Nc1ccccc1 (stereo not drawn),scaled lipid accumulation score,[3],0.135
COCCNC(=O)COc1ccc(OCCNC[C@H](O)COc2ccccc2)cc1 [ZD 7114 hydrochloride],scaled lipid accumulation score,[3],0.134
CCCNCC(O)COc1ccccc1C(=O)CCc1ccccc1 (stereo not drawn) [Propafenone HCl],scaled lipid accumulation score,[2],0.241
same,scaled lipid accumulation score,[3],0.684
CCCNCC(O)COc1ccccc1C(=O)CCc1ccccc1.Cl (stereo not drawn) [Propafenone hydrochloride],scaled lipid accumulation score,[3],0.887 (active)
"O=C(O)COc1ccc(OCCNC[C@H](O)COc2ccccc2)cc1 [ICI 215,001 hydrochloride]",scaled lipid accumulation score,[3],0.013
CCCNCC(O)COc1ccccc1C(=O)CCc1ccccc1 (stereo not drawn) [Rythmol],scaled lipid accumulation score,[3],0.811
CCCNCC(O)COc1ccccc1C(=O)CCc1ccccc1 (stereo not drawn) [Propafenone hydrochloride],scaled lipid accumulation score,,0.742
same,scaled lipid accumulation score,library stock concentration: 5.3 mM,0.429
same,scaled lipid accumulation score,[3],0.365
CCCNCC(O)COc1ccccc1C(=O)CCc1ccccc1 (stereo not drawn) [Propafenone],scaled lipid accumulation score,library stock concentration: 5.9 mM,0.566
CC(C)ON(CC(=O)NO)S(=O)(=O)c1ccc(-c2ccccc2)cc1,scaled lipid accumulation score,[1],≤ 0
O=C1NN(C(=O)Nc2ccc(Br)cc2)[C@@H](c2ccccc2)[C@@H]1c1ccccc1,scaled lipid accumulation score,[3],0.026
COc1ccc(-c2cc3c(C)nc(N)nc3n([C@H]3CC[C@H](OCCO)CC3)c2=O)cn1,scaled lipid accumulation score,[2],≤ 0
same,scaled lipid accumulation score,[3],0.45
COc1cccc(-c2cc(F)ccc2C2Cc3nc(N)nc(C)c3C(=O)N2)n1 (stereo not drawn),scaled lipid accumulation score,[2],0.806
COc1cccc(-c2cc(F)ccc2[C@H]2Cc3nc(N)nc(C)c3C(=O)N2)n1,scaled lipid accumulation score,[3],0.937 (active)
Cc1ccsc1C(=CCCN1CCC[C@@H](C(=O)O)C1)c1sccc1C,scaled lipid accumulation score,[3],≤ 0
O=C1N[C@@H]2[C@@H](O)[C@@H](O)[C@H](O)[C@@H](CO)N2C1=O [Kifunensine],scaled lipid accumulation score,[1],0.034
CC(CCCCC(=O)Nc1ccc(C(F)(F)F)cc1)NCCc1cnc[nH]1 (stereo not drawn) [HTMT dimaleate],scaled lipid accumulation score,[3],0.519
NC(=O)CCCSc1nc(N)nc(-c2c(Cl)cc3c4c(cccc24)COC3)n1,scaled lipid accumulation score,[2],0.86 (active)
same,scaled lipid accumulation score,[3],0.886 (active)
O=P(O)(O)OC1[C@H](O)[C@H](O)C(O)[C@H](O)[C@H]1O (stereo partly drawn) [D-myo-Inositol-1-phosphate (sodium salt)],scaled lipid accumulation score,[1],0.012
